PI4K2A inh = PI4K2A (human) kinase inhibition | purified PI4K2A, ADP-Glo luminescence, 1 h; active compounds read low | Q9BTU6 | 420,000 compounds, 0.13% hits | AID 1346378 | activity change, negative = inhibition, % at 76.9 µM; in the data active means activity change below about -50%; inconclusive means mostly about -30% to -49%;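 further: -100% = wells without enzyme as full effect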
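ADP-Glo luminescence measured ADP generated by PI4K2A enzyme (4 ug/mL before mixing) with 1.2 mM PI substrate (pre-mix) and 300 microM ATP (pre-mix). Tris pH7.5 buffer with MgCl2, Triton X-100; 1 h reaction at ambient temperature.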
GALK inhibitor = blocks human galactokinase activity. P51570. Purified GALK, Kinase-Glo residual ATP luminescence. Potency, µM (doses to about 57.5 µM), for the others: at the highest dose activity change, negative = inhibition, hits mostly inhibitors. 270,000 compounds, 0.007% hits; further: potency means the concentration at half of the fitted maximal effect
Target sequence (P51570 whole entry, looked up): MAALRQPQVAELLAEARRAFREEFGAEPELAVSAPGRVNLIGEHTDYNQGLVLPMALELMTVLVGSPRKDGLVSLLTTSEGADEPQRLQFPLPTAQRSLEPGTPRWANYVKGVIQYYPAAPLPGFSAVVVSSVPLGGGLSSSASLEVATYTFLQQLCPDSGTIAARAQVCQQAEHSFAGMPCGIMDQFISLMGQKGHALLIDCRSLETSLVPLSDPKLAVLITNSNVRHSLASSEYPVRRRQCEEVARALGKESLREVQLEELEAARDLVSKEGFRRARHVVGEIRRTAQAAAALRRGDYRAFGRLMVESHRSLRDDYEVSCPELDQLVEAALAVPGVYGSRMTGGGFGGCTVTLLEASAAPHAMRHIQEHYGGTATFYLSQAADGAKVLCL
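Luminescence from leftover ATP (Ultra-Glo luciferase/luciferin) served as read-out after a 1 h room-temperature reaction of 5 nM GALK with 35 uM ATP and 100 uM galactose.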
TrxR1 substrate = rat thioredoxin reductase 1 substrate activity. purified TrxR1 substrate turnover, NADPH consumption readout. Potency, µM (highest dose often 114 µM), for the others: at the highest dose activity change, negative = substrate turnover. 390,000 compounds, 0.01% hits. AID 588456; further: potency means the concentration at half of the fitted maximal effect; nearly all actives have a fitted effect of over 50% in size
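Rat TrxR1, dispensed at 90 nM, was prereduced with 400 uM NADPH (final) for 5 min at ~22 deg C, then incubated with compound 15 min before 400 uM selenite. A first-read NADPH fluorescence drop versus no-compound background flagged substrates.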
rTrxR1 inhibitor = inhibitors of rat thioredoxin reductase 1 | Potency, µM (titrated, usually from 114 µM), for the others: at the highest dose activity change, negative = inhibition, actives largely listed as inhibitors | O89049 | recombinant rTrxR1, NADPH fluorescence consumption, selenite substrate | 390,000 compounds, 1% hits; further: potency means the concentration at half of the fitted maximal effect; nearly all actives have a fitted effect of over 65% in size
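Rat TrxR1 (90 nM in the dispensed reagent) was pre-reduced with 400 uM NADPH for 5 min at room temperature, then incubated with compound for 15 min. After 400 uM selenite was added, NADPH fluorescence (Ex 340/Em 450 nm) was followed for 8 min.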
* marks the source's active call; other numbers are inactive results; i = inactive; u = inconclusive; x = no result given; [ ] = remark or other dose. Only some compounds are listed: those with a hit (about 1.1% of all), similar ones and a draw of the others. Unless noted, the call rests on the fitted dose curve; in most records, active means well fitted curve in the direction sought with a large enough effect; inconclusive means small, poorly fitted or top-dose-only effect, or another doubt; inactive means no such curve, though single readings can be large; an effect the other way counts as inactive or inconclusive. Unless noted, on the % scale 0 is the no-effect control and ±100 the full control effect.

SMILES	PI4K2A inh	GALK inhibitor	TrxR1 substrate	rTrxR1 inhibitor
CCc1ccc2[nH]c(=O)c(CN(Cc3ccccc3)Cc3nnnn3Cc3ccco3)cc2c1	-7	2%	-1%	-24%
COC(=O)c1ccc(=O)c2nc3/c(=C/O)c(O)cc(=O)c3[nH]c12	-20	x	-17%	56µM*
CC(=O)Nc1ccc(SCC(=O)O)cc1	0	5%	-1%[57.1 µM]	5%[57.1 µM]
O=C(CC12CC3CC(CC(C3)C1)C2)N/N=C/c1ccc([N+](=O)[O-])o1	-9	-6%	2%	40µM*
C=CCN1C(=O)[C@@H](CC(=O)NCc2cccc3ccccc23)[C@]2(C(=O)OCC)CCCCC/C=C/12	-5	x	x	x
CC(C)CN(CC(C)C)C(=O)c1cc2c(=O)n3ccccc3nc2s1	4	x	32%[57.1 µM]	2%[57.1 µM]
C#CCN1C(=O)C(O)(CC(=O)/C=C/C=C/c2ccccc2)c2ccccc21 (stereo not given)	-1	7%	-6%	28µM*
CCOC(=O)N1CCN(C(=O)CS(=O)Cc2nc(-c3cccc(C)c3)oc2C)CC1 (stereo not given)	3	3%	1%[57.1 µM]	u
Cc1cc(NS(=O)(=O)c2ccc(NC(=O)Cc3ccccc3)cc2)nc(C)n1	-5	-1%	0%	14%
O=c1cc(-c2ccc(O)cc2)oc2c1ccc1ccccc12	-5	x	5%	5%
COc1ccccc1N=c1oc2cc(O)ccc2cc1C(N)=O	-52*	1%	290%	62%
Cc1[nH]nc2c1C(Cc1ccccc1)C(C#N)=C(N)O2 (stereo not given)	-9	-1%	16%	25µM*
Cc1[nH][nH]c(=O)c1C(c1c(C)[nH][nH]c1=O)c1cn(Cc2ccc(Cl)c(Cl)c2)c2ccccc12	-30	2%	56µM*	u
COc1cc2c(NC3CCN(C(C)C)CC3)nc(N3CCCN(C)CC3)nc2cc1OCCCN(C)C	x	x	72%	u
Oc1ccccc1/C=N/Nc1nccnc1Cl	-9	0%	-9%	-18%
Cc1ccc(S(=O)(=O)NCC23C=CC(O2)C2C(=O)N(c4ccccc4)C(=O)C23)cc1 (stereo not given)	9	-4%	0%	2.8µM*
O=C(NCCc1ccc(O)c(O)c1)C1COc2ccccc2O1 (stereo not given)	-3	0%	4%	45µM*
Cc1ccc(C(=O)CC(C(=O)O)n2cncn2)cc1 (stereo not given)	3	1%	8%[57.1 µM]	8%[57.1 µM]
CCOC(=O)C1=NN(N=O)C2(CC(=O)N(c3cc(C)cc(C)c3)C2=O)C1 (stereo not given)	0	-4%	3%[57.1 µM]	16µM*
Cc1cc(C(=O)CCl)c(C)n1-c1c(C)n(C)n(-c2ccccc2)c1=O	1	-2%	-1%[57.1 µM]	8.9µM*
O=[N+]([O-])c1cc([N+](=O)[O-])c2nonc2c1Nc1ccc(O)cc1	u	7%	-16%	28µM*
CC(=O)/C=C\c1cn(-c2ncc(C(F)(F)F)cc2Cl)c2ccccc12	7	-6%	-11%	6%[57.1 µM]
Cn1c(=NC(=O)CCl)sc2ccccc21	0	3%	-4%	35µM*
Cc1cc(O)c(CN2CCN(c3ccc(F)cc3)CC2)c2oc(=O)cc(C)c12	-1	x	739%	79µM*
COc1ccccc1NC(=O)C1=C(C)Nc2c(C(=O)Nc3ccc(F)cc3)cnn2C1c1ccc(Cl)cc1 (stereo not given)	-7	x	-4%	5%
SMILES	PI4K2A inh	GALK inhibitor	TrxR1 substrate	rTrxR1 inhibitor
CC(C)(C)OC(=O)NCC12C=CC(O1)C1C(=O)N(Cc3ccccc3)C(=O)C12 (stereo not given)	-6	0%	10%	u
Cc1nc([N+](=O)[O-])c(SCC(N)=O)n1Cc1ccccc1	3	4%	5%[0.0914 µM]	6%[57.1 µM]
Cc1ccc(-c2nn(-c3ccccc3)cc2C(=O)Nc2cccc(S(=O)(=O)NC3=NCCC3)c2)cc1	0	x	x	x
C(=C\c1nc2ccccc2[nH]1)/c1ccccc1	-55*	11%	127%	u
C=CCC(Nc1ccccc1)C12C=CC(O1)C(C(=O)OC)=C2C(=O)OC (stereo not given)	14	0%	-2%	7.9µM*
CC1(C(=O)N/N=C/c2ccc([N+](=O)[O-])o2)CC1(Br)Br (stereo not given)	-1	3%	-7%	45µM*
Cn1cnc([N+](=O)[O-])c1Sc1ncccc1N	-1	-4%	-3%	35µM*
CCCCc1cc(=O)oc2c(CN(CC)CC)c(O)c(Cl)cc12	-4	-3%	i	u
CCN1CCN(C(=O)NS(=O)(=O)c2ccc(C)cc2)CC1	-1	-1%	-2%	6%
